Data: the supplement of paper PMC11732987, “Enantioselective OTUD7B fragment discovery through chemoproteomics screening and high-throughput optimisation” (Communications Chemistry, 2025)

Legend:
Assay in all cases: log2 ratio of Biotin-Ahx-Ub-VS probe labelling (fragment/DMSO); higher = less target engagement (more negative = stronger competition), active = hit call of the paper (q ≤ 0.05, log2 ratio ≤ -1)
Details in all cases: compound concentration: 200 uM; treatment time: 3 h
[1] = biological target: T1, USP19 (UniProt O94966)
T1 sequence (whole entry): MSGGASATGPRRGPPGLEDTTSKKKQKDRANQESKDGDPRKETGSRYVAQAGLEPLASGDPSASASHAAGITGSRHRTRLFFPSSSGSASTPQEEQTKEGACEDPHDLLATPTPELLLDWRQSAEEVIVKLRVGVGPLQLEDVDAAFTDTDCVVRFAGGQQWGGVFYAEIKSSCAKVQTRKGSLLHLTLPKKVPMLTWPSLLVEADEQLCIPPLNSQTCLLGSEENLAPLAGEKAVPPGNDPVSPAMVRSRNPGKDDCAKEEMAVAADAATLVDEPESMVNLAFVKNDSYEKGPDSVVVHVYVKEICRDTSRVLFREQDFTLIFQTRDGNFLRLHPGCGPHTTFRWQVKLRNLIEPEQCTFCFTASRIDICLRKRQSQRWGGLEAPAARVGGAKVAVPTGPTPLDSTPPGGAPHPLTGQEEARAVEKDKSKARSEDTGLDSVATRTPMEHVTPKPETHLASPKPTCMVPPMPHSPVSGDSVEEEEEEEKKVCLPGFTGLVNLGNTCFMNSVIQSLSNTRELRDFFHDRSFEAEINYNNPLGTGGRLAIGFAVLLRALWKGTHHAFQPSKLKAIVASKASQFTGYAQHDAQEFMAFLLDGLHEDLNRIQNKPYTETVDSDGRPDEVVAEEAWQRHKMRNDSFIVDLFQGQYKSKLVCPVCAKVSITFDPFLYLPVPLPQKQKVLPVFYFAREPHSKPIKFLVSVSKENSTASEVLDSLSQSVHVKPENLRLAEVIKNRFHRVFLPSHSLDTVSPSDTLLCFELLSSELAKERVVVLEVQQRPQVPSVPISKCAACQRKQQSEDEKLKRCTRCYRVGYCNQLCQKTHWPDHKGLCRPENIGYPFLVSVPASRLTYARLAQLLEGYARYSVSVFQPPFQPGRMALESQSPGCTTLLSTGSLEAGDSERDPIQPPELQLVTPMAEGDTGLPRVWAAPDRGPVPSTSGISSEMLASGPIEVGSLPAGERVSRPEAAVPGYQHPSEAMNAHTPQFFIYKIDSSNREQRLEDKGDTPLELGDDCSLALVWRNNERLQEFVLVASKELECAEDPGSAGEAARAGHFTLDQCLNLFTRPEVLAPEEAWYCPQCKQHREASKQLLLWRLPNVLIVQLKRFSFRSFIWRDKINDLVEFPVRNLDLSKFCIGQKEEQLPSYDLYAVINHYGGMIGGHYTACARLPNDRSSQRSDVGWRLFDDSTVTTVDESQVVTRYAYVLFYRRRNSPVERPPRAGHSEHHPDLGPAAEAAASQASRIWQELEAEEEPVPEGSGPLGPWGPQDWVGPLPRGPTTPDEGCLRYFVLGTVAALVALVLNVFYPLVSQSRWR
How it was run: (§1)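 HEK293T lysate, 495 µg per sample in Tris/CHAPS/IGEPAL buffer with protease inhibitors, was treated in triplicate with fragment at 200 µM or vehicle for 3 h and then with Biotin-Ahx-Ub-VS at 0.5 µM final for 1 h. Labelled DUBs were NeutrAvidin-enriched, digested with LysC and trypsin, and run by diaPASEF LC-MS/MS. Spectronaut label-free quantities were global-median-normalised, and values are average log2 fragment/vehicle ratios by unpaired t-test on proteins with ≥2 unique peptides.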

[2] = biological target: T2, USP22 (UniProt Q9UPT9)
T2 sequence (whole entry): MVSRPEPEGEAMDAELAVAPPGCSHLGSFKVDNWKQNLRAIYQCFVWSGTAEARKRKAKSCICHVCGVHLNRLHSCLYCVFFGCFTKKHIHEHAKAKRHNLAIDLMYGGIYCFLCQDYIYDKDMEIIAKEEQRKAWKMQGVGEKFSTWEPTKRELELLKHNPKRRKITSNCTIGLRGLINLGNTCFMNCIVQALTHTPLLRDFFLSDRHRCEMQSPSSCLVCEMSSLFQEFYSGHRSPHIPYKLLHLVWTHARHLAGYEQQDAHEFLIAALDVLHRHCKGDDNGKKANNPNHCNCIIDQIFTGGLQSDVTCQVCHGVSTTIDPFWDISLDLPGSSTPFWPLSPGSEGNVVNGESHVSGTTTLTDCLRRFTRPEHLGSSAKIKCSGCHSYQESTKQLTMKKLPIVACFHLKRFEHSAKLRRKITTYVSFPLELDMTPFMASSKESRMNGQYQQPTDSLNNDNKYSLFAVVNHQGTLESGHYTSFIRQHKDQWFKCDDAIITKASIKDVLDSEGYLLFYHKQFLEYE
How it was run: as §1

[3] = biological target: USP24 (UniProt Q9UPU5)
How it was run: as §1

[4] = biological target: T3, USP25 (UniProt Q9UHP3)
T3 sequence (whole entry): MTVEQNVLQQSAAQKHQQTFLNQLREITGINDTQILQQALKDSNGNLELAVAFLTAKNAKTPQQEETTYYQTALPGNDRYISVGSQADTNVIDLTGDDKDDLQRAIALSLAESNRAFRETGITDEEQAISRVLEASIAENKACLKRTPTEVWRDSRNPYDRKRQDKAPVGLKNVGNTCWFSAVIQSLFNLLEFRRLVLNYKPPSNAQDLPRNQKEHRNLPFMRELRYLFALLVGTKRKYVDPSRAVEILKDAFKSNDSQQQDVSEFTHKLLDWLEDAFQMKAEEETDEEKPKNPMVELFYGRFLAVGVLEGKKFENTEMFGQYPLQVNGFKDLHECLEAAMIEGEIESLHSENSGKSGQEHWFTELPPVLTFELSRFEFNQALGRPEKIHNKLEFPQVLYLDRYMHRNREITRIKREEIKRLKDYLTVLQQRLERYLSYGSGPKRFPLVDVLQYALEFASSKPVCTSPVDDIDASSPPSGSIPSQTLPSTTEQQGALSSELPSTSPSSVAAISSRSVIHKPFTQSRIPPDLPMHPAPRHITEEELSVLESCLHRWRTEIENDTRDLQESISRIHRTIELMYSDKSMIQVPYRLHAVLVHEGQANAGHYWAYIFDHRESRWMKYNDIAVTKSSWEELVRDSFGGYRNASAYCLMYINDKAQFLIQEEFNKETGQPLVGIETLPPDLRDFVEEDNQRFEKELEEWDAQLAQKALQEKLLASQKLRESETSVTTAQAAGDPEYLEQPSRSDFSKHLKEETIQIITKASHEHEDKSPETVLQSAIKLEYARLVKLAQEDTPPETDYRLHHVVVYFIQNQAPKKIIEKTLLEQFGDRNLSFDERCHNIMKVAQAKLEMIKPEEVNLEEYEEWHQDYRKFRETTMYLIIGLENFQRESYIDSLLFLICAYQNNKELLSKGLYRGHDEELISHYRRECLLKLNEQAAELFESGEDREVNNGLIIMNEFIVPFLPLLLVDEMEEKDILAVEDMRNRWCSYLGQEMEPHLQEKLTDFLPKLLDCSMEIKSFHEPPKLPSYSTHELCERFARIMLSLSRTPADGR
How it was run: as §1

[5] = biological target: T4, USP28 (UniProt Q96RU2)
T4 sequence (whole entry): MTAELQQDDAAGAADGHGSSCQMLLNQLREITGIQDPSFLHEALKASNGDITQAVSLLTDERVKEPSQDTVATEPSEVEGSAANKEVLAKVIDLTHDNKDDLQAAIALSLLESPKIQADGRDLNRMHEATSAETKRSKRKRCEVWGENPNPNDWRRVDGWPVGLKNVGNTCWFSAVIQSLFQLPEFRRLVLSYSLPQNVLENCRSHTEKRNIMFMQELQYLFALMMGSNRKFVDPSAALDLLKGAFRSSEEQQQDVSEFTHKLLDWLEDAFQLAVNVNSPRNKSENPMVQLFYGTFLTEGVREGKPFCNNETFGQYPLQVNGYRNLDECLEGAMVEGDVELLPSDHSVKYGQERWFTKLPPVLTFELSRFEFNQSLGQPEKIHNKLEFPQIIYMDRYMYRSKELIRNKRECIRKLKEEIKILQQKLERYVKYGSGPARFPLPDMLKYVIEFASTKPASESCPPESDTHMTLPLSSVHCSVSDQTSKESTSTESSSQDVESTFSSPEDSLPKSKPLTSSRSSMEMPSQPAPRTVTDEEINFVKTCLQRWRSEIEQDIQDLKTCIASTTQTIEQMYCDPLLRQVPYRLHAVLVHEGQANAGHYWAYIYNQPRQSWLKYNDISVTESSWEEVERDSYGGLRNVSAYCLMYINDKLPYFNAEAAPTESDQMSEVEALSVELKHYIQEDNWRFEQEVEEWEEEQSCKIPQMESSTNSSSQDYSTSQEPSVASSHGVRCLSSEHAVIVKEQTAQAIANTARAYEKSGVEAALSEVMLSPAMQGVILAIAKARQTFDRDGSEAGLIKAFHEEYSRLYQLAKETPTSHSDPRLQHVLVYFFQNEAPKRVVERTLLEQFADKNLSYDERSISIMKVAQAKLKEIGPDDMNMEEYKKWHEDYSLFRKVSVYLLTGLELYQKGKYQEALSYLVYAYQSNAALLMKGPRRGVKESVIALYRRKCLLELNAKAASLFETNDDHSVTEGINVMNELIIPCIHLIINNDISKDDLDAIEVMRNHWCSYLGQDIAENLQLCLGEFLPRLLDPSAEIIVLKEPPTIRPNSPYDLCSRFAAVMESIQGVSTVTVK
How it was run: as §1

Measured: log2 ratio of Biotin-Ahx-Ub-VS probe labelling

Sequence of USP24 (Q9UPU5 whole entry): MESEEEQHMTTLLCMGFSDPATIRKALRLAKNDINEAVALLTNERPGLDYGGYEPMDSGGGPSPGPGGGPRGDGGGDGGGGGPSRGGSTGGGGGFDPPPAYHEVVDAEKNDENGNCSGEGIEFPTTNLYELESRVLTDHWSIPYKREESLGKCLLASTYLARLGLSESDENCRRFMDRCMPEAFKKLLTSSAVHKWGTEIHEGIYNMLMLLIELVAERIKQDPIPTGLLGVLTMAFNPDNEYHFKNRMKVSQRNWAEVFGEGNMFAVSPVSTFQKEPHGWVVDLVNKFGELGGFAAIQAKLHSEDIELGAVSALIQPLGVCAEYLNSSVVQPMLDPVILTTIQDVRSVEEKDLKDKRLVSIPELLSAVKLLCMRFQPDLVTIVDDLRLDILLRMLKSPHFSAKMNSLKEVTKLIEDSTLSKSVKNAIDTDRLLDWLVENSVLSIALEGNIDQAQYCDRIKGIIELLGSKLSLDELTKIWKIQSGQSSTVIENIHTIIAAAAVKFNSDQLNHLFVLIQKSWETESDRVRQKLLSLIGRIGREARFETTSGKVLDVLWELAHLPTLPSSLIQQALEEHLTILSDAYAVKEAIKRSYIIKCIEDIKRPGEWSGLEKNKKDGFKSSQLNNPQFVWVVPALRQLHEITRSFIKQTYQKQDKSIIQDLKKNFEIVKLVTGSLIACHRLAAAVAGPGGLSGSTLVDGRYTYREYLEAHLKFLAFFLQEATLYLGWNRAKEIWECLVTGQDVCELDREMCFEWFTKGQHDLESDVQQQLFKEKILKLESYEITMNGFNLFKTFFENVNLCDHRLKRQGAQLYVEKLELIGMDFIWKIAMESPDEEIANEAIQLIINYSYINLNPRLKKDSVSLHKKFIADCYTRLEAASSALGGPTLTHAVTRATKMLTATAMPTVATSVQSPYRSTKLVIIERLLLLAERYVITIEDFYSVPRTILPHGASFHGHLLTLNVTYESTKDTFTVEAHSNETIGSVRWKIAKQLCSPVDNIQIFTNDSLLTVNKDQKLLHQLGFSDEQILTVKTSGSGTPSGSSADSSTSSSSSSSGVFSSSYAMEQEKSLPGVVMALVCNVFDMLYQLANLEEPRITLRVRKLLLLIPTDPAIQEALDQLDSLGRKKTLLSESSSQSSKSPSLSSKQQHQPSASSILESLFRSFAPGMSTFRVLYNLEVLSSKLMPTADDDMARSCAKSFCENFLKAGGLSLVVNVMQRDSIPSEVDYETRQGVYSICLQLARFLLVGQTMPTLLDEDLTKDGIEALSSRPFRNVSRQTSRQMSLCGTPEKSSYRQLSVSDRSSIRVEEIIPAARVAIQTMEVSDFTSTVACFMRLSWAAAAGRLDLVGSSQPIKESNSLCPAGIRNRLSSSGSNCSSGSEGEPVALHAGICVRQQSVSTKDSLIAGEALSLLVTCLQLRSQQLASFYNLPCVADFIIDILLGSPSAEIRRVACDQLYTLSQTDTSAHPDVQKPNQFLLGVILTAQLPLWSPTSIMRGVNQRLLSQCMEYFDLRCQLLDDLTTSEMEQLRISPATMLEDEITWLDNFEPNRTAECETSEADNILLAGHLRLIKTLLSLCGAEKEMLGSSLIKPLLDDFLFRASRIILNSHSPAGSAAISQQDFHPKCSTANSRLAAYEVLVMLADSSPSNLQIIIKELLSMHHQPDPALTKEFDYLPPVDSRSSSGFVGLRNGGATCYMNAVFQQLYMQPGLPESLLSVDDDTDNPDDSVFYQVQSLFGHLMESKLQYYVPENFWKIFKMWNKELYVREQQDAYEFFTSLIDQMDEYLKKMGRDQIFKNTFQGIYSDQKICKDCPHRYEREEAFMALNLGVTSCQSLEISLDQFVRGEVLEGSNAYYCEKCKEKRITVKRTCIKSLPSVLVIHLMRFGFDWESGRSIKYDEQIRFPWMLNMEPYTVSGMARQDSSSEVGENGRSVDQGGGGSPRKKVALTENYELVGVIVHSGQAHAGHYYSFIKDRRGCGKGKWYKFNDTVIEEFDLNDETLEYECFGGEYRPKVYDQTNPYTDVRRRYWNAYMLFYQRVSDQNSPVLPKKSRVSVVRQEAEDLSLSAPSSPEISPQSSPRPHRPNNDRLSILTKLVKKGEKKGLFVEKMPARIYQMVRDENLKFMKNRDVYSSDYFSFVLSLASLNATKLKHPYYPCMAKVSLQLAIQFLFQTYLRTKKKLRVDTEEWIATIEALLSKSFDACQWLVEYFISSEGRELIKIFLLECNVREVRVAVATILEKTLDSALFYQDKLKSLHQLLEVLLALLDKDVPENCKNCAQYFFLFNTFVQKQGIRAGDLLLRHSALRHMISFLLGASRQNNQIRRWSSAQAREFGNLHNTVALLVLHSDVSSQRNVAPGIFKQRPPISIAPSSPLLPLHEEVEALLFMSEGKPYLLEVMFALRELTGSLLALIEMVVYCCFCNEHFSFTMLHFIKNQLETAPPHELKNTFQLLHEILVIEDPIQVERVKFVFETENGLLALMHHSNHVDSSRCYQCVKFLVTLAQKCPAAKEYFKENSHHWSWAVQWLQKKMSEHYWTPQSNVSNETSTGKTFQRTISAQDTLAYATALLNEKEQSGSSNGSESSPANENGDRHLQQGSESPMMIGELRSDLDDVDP

CCN(C(=O)CCl)C1CCCCC1
inactive: [1] 0.1 | [2] 0.0286 | [3] -0.333 | [4] 0.0335 | [5] -0.0965
